From PubChem BioAssay (NCATS)
Records with an inconclusive call do not appear. Where a call stands in place of a potency, no number is given. A number with no mark means an inactive call. Calls of active or inactive are those of the source. Unless noted, calls come from the whole dose curve; as a rule, active = well fitted curve in the direction sought with a large enough effect; inconclusive = small, poorly fitted or top-dose-only effect, or another doubt; inactive = no such curve, though single readings can be large; an effect the other way counts as inactive or inconclusive.

What was measured:
[1] = molecular target: Luciferin 4-monooxygenase (Photinus pyralis) (UniProt P08659); experiment: Biochemical firefly luciferase enzyme assay for NPC (AID 624030); note: nearly all actives have a fitted effect of over 70% in size; note: potency is the fitted concentration of half-maximal effect
Chain of Luciferin 4-monooxygenase (Photinus pyralis) (P08659 whole entry, looked up): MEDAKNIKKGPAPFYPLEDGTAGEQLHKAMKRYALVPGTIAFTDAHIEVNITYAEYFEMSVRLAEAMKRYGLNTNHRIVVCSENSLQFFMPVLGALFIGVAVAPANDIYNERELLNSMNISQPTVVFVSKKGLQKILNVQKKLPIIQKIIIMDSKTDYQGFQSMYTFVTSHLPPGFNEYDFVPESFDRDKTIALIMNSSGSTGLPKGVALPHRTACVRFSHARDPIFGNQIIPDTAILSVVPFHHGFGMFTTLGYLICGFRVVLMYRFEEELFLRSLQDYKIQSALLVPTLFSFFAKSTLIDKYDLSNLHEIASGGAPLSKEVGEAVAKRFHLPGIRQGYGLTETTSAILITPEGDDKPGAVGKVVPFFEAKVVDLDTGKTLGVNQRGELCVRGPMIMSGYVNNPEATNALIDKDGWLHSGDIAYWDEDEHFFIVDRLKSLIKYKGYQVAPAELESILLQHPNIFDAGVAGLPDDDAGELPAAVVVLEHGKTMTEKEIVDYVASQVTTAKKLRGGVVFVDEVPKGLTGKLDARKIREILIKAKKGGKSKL
How it was run: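 Purified P. pyralis luciferase at 10 nM in 50 mM Tris Acetate (final), luminescence read within 5 minutes of enzyme addition to compounds. Activity normalised to PTC124 versus DMSO; concentration-response curves classed by r2, magnitude and activity.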

[2] = S16 Schwann cell viability assay (CellTiter-Glo assay) (AID 624031); note: nearly all actives have a fitted effect of over 70% in size; note: potency is the fitted concentration of half-maximal effect
How it was run: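 Native S16 rat Schwann cells, 500-750 cells/well in DMEM with 10% FBS, dosed with compound after overnight culture and incubated 24h at 37 degree Celsius/5% CO2. Viability by CellTiter-Glo luminescence; % activity normalized to no-cell wells and DMSO-treated cells.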

[3] = S16 Schwann cell PMP22 intronic element firefly luciferase assay (AID 624032); note: nearly all actives have a fitted effect of over 30% in size
How it was run: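 Rat S16 Schwann cells stably carrying firefly luciferase driven by a PMP22 intronic element, in 10% FBS, treated 24 h at 37 C. ONE-Glo luminescence normalized to PTC124 control and DMSO (0%); curves classed by r2, magnitude and activity.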

[4] = S16 Schwann cell PMP22 intronic element beta-lactamase assay (AID 624044; calls by dose curve; note: nearly all actives have a fitted effect of over 15% in size); settings: S16 rat Schwann cells, PMP22 element beta-lactamase FRET, 24 h; ratio activity, negative = inhibition: at 38.3 µM (top of the series) unless noted
How it was run: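 Rat S16 Schwann cells with beta-Lac driven by a PMP22 intronic element, compound-treated 24 h at 37 °C. LiveBLAzer FRET B/G read: 460 nm normalized to potassium clavulanate vs DMSO; 535 nm FRET as viability; concentration-effect curves classified.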

Structure (SMILES) | Potency [1] | Potency [2] | Potency [3] | ratio activity, negative = inhibition [4] [%]
NC(=S)N=Nc1ccc(NN=C(N)N)cc1 | 11.4 µM (active) | 10.2 µM (active) | inactive | -3.68
O=C1c2ccccc2C(=O)c2c1ccc(O)c2O | – | – | inactive | 0.767
O=C1c2ccccc2CN2C(=O)c3ccccc3CN12 | inactive | inactive | inactive | 0.507
Cc1cc(C)c(NC(=O)C[C@H](CC(=O)O)c2cccc3ccccc23)c(C(=O)N2CCC3(CCCC3)CC2)c1 | inactive | – | inactive | –
Cc1ccccn1 | inactive | inactive | inactive | -0.827
NCC(O)CC(=O)O (configuration not stated) | inactive | inactive | inactive | 4.25
Cc1ncc(C[n+]2csc(CCOP(=O)(O)OP(=O)(O)O)c2C)c(N)n1 | inactive | inactive | inactive | -0.395
Cc1cc2nc3c(=O)[nH]c(=O)nc-3n(C[C@H](O)[C@H](O)[C@H](O)COP(=O)(O)OP(=O)(O)OC[C@H]3O[C@@H](n4cnc5c(N)ncnc54)[C@H](O)[C@@H]3O)c2cc1C | inactive | inactive | inactive | -42.7
C[C@]12CCC(=O)C[C@@H]1CC[C@@H]1[C@@H]2CC[C@]2(C)C=CC[C@@H]12 | inactive | inactive | inactive | 4.94
